RORg inh: qHTS for inhibitors of ROR gamma transcriptional activity | Drosophila S2 Gal4-RORgamma UAS-luciferase reporter, 20 h | 5.4% of 310,000 active | Potency, µM (top dose mostly 53.6 µM), hits mostly inhibitors; also: nearly all actives have a fitted effect of over 60% in size
Target sequence (P51450 whole entry, looked up, the tested form may be a part): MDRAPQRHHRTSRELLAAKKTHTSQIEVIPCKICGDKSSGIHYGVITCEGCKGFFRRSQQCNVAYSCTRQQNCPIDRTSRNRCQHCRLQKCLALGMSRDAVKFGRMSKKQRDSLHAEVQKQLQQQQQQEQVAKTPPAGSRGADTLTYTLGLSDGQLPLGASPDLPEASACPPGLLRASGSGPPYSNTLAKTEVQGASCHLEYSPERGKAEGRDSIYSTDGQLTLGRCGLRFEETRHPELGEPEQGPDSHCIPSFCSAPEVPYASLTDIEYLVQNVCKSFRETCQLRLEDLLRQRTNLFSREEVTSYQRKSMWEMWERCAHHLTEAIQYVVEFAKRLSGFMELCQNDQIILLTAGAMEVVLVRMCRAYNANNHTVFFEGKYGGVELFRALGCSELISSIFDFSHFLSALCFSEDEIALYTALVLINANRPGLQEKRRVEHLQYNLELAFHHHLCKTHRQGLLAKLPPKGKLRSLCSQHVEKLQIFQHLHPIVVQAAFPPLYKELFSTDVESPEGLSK
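Luciferase reporter read in Schneider cells carrying Gal4-RORγ (mouse) and UAS-Photinus luciferase; cells given compound 1 h before 700 uM copper sulfate induction, then incubated 20 h at ambient temperature.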
a7 integrin act: qHTS for Activators of Integrin-Mediated Alleviation for Muscular Dystrophy | alpha7betagal myoblasts, beta-gal FDG fluorescence, 48 h | Potency, µM (highest dose often 38.3 µM), hits mostly activators | 0.064% of 350,000 active | AID 624291, 2012; also: nearly all actives have a fitted effect of over 60% in size
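Alpha7betagal+/- myoblasts (passage 13) were plated 16-24 hr, then exposed to compounds (1:260 dilution of DMSO stock) for 48 hours at 37C. After MPER lysis, β-galactosidase reporter activity was read as FDG fluorescence (ex 480/em 540) after 30 minutes.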
ERG Ets-DNA blk: qHTS for Small Molecule Inhibitors of the ERG Ets/DNA interaction. Transcriptional regulator ERG (Homo sapiens), P11308. fluorescence polarization, His-ERG Ets domain / labelled DNA. Potency, µM (top dose mostly 76.9 µM), usual class: inhibitors. 0.028% of 370,000 active; active = well fitted inhibition curve with a large enough effect in the polarisation, with a control signal flat; inconclusive = small, poorly fitted or top-dose-only effect, or effect the other way, or a change in a side signal; inactive = no such curve, though single readings can be large or run the other way; the % refers to the polarisation;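 also: polarization taken with two DNA probes labelled with fluorescein and Texas red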
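His-tagged ERG Ets domain (1 uM in the protein solution; 300mM KCl, 50mM Tris-HCl, 1mM EDTA, 1mM DTT, pH 7.5) received compound, then a probe mix of 5 nM fluorescein-DNA and 100nM Texas-615-DNA. Fluorescence polarization was read for both dyes.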
VP16 counter: VP16 counterscreen qHTS for inhibitors of ROR gamma transcriptional activity. Drosophila S2 Gal4-VP16 UAS-luciferase, luminescence, 20 h. Potency, µM (highest dose often 53.6 µM), actives largely listed as inhibitors. 3.5% of 310,000 active;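 also: Gal4-VP16 expression switched on by copper sulfate through the metallothionein promoter; nearly all actives have a fitted effect of over 50% in size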
Giardia kill: Small Molecules that selectively kill Giardia lamblia: qHTS; 0.15% of 340,000 active; Giardia lamblia trophozoite viability; AID 540267, 2011; activity change, % at 7.66 µM, hits read low; in the data active = activity change below about -80%; inconclusive = between about -30% and that limit;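 also: parasites exposed to compound for two days anaerobically before the ATP read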
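Media and compound were dispensed first, then trophozoites at 100 cells/well; plates sat 48 hrs at 37 deg C without oxygen before ATP luminescence reagent was added and read after 15-30 min at room temperature.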
Large screens that a line does not name were inactive. This excerpt belongs to a sample that is enriched for hits. Unless noted, calls follow the shape of the dose curve; as a rule, active = well fitted curve in the direction sought with a large enough effect; inconclusive = small, poorly fitted or top-dose-only effect, or another doubt; inactive = no such curve, though single readings can be large; an effect the other way counts as inactive or inconclusive.

CCOc1ccc(-c2nc(C)c(C(C)=O)n2O)cc1	VP16 counter 25µM, Giardia kill inconclusive
CCCCC(=O)NC(c1ccc(C(C)C)cc1)c1ccc2cccnc2c1O (centres undefined)	RORg inh 2.5µM, VP16 counter 2.8µM
O=C(NC(=S)Nc1ccccc1F)C1CCCCC1	RORg inh 8.9µM, VP16 counter 7.9µM (no result: a7 integrin act, ERG Ets-DNA blk, Giardia kill)
C(=N\NC(=Nc1ccccc1)c1ccccn1)/c1ccccn1	RORg inh 3.2µM, VP16 counter 3.2µM
COC(=O)Cn1c(=NC(=O)c2cc(-c3cccs3)nc3ccccc23)sc2cc(S(N)(=O)=O)ccc21	VP16 counter inconclusive (no result: ERG Ets-DNA blk)
Cc1cnc(CNc2ncncc2-c2c(C)noc2C)cn1	none (no result: a7 integrin act, ERG Ets-DNA blk, Giardia kill)
COc1cc(/C=C/c2cccc[n+]2C)ccc1OCC(=O)Nc1ccccc1C	none
COC(=O)N1C(C)=Cc2ccccc2C1C/C(C)=C/C(C)=O (centres undefined)	none (no result: a7 integrin act, ERG Ets-DNA blk, Giardia kill)
Cc1cc(Cl)ccc1-n1c(CCC(=O)O)ccc1-c1cccs1	none (no result: RORg inh, a7 integrin act, VP16 counter, Giardia kill)
COc1ccccc1CNC(=S)NC1CCCCC1	RORg inh 2.2µM, VP16 counter 10µM
COC(=O)[C@H](CCSC)NC(=O)C/C=C\[C@@H](C)CO	none (no result: a7 integrin act, ERG Ets-DNA blk, Giardia kill)
O=C(Nc1ccc(S(=O)(=O)N2CCOCC2)cc1)c1ccc([N+](=O)[O-])o1	VP16 counter inconclusive, Giardia kill -83
O=C(COC(=O)c1ccc([N+](=O)[O-])o1)Nc1cccc(S(=O)(=O)N2CCOCC2)c1	RORg inh inconclusive, VP16 counter 7.1µM
C=CCN(CC=C)C(=O)c1ccc2nc(Cc3ccc(OC)c(OC)c3)oc2c1	RORg inh inconclusive, VP16 counter 13µM
CC(=O)Nc1nc(C2COc3ccccc3O2)cs1 (centres undefined)	RORg inh 12.6µM (no result: ERG Ets-DNA blk)
COc1ccc(NC(=S)Nc2cc(C)[nH]n2)cc1Cl	RORg inh inconclusive, VP16 counter inconclusive
COC(=O)N/N=C/c1cc(Cl)cc(Cl)c1OCc1ccccc1	none
CC(=O)Nc1ccc(NC(=O)CSc2nnc(NC(=O)c3ccc(Br)o3)s2)cc1	RORg inh 3.16µM, VP16 counter 11.2µM
CCCCN1C(=O)Cc2c1nc(N)c1c(N)nc(N(CCC)CCC)c(C#N)c21	RORg inh inconclusive, a7 integrin act inconclusive, VP16 counter 22.4µM
CCOC(=O)c1c(-c2cccc([N+](=O)[O-])c2)csc1NC(=O)CCCOc1ccccc1	RORg inh inconclusive, VP16 counter 8.9µM
COc1ccc(C)c2sc(NNC(=O)COc3ccccc3)nc12	RORg inh 7.1µM (no result: a7 integrin act, ERG Ets-DNA blk, Giardia kill)
Cc1onc(-c2ccccc2Cl)c1C(=O)Nc1nnc(-c2ccc(F)cc2)s1	RORg inh inconclusive
Cc1cc(C)c(S(=O)(=O)Oc2ccccc2[N+](=O)[O-])c(C)c1	none (no result: RORg inh, VP16 counter)
C=CCn1c(CCC(O)COCCCCC)n[nH]c1=S (centres undefined)	RORg inh inconclusive
CNC[C@@H](Cc1ccccc1)NC[C@@H](CC1CCCCC1)NCCCc1ccccc1	RORg inh inconclusive, VP16 counter inconclusive
O=C(O)CCCCCN1C(=O)CSC1=S	RORg inh 5µM, ERG Ets-DNA blk inconclusive
COc1cccc(NC(=O)C2COc3ccccc3O2)c1 (centres undefined)	none
CCN(CC(=O)Nc1c(F)cccc1F)C(=O)CSCc1ccc(C)cc1	none (no result: RORg inh, ERG Ets-DNA blk, VP16 counter, Giardia kill)
N#C/C(=N\Nc1ccc(S(=O)(=O)N2CCc3ccccc32)cc1)C(N)=S	RORg inh 11.2µM, VP16 counter inconclusive
Cc1cccc(NC(=O)Nc2cccc(C)n2)n1	RORg inh inconclusive
COc1cc(C(=O)N/N=C(\C)Cc2ccccc2)cc(OC)c1OC	RORg inh inconclusive
NC(=O)c1ccc(NC(=O)COC(=O)CC23CC4CC(CC(Br)(C4)C2)C3)cc1	none (no result: RORg inh, VP16 counter)
Cc1occc1C(=O)NNC(=S)Nc1ccccc1C(F)(F)F	VP16 counter inconclusive (no result: ERG Ets-DNA blk)
Cc1ccc(CC(=O)Nc2nnc(-c3ccc(F)cc3)o2)c(C)c1	RORg inh 2.5µM, VP16 counter 3.2µM
CCOC(=O)N1CCN(C(=S)Nc2ccccc2C)CC1	none
CCCCNC(=S)N1CCN(c2ccccc2Cl)CC1	RORg inh 11.2µM
Fc1ccccc1/C=C1\CCCC2=C1NC(=S)NC2c1ccccc1F (centres undefined)	RORg inh 2.51µM, VP16 counter 11.2µM

Assay outcomes: PubChem, National Center for Advancing Translational Sciences (NCATS)
